The values below come from PubChem BioAssay (Tox21).

Experiment [1] in a line: qHTS assay for small molecules that induce genotoxicity in human embryonic kidney cells expressing luciferase-tagged ATAD5 (AID 651632). Further: nearly all actives have a fitted effect of over 15% in size. The essentials: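 DMSO vehicle served as the control. HEK293T reporter cells, 16 hr at 37C, then 30 min Amplite at room temperature; ATAD5 induction is measured as luciferase activity.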
Experiment [2] is described as follows: qHTS assay for small molecule agonists of the p53 signaling pathway - cell viability (AID 651633; calls by dose curve; further: nearly all actives have a fitted effect of over 30% in size; further: potency means the concentration at half of the fitted maximal effect). The essentials:
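p53RE-bla cells, seeded at 4,000 per well and rested 5 h at 37 C/5% CO2, received compounds in DMSO for 16 h at 37 C. CellTiter-Glo was then added, and luminescence was read after 30 min at room temperature to gauge cytotoxicity.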
A general note: qHTS replaces the single test concentration by a dilution series.

The nature of experiment [3]: qHTS assay for small molecules that induce genotoxicity in human embryonic kidney cells expressing luciferase-tagged ATAD5 - cell viability (AID 651634; calls by dose curve; further: nearly all actives have a fitted effect of over 25% in size; further: potency means the concentration at half of the fitted maximal effect). The essentials: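 Here HEK293T cells with the ATAD5 luciferase reporter are incubated with test compounds for 15.5 hr, and cytotoxicity is then gauged by measuring protease activity in live cells using fluorescence.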

Experiment [4] can be described thus: qHTS assay for small molecule disruptors of the mitochondrial membrane potential - cell viability (AID 720634; calls by dose curve; further: nearly all actives have a fitted effect of over 20% in size; further: potency means the concentration at half of the fitted maximal effect). The essentials:
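Viability of HepG2 cells is scored from ATP content by luminescence; cells are exposed to compound for 1 hr at 37 C and 5% CO2, then dosed with m-MPI dye before the CellTiter-Glo reagent.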

Experiment [5] in a line: qHTS assay to test for compound auto fluorescence at 590 nm (red) in HepG2 cells (AID 720674). In outline: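 Compound auto-fluorescence is scored relative to Rose Bengal sodium, measured at 540/590 nm in live HepG2 cultures after 1 hr compound contact (37 C, 5% CO2).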
Experiment [6] is described as follows: qHTS assay to test for compound auto fluorescence at 535 nm (green) in HepG2 cells (AID 720675).
A short description of experiment [7]: qHTS assay to test for compound auto fluorescence at 460 nm (blue) in HEK293 cells (AID 720678). In outline: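 Blue read-out at excitation 405 nm and emission 460 nm follows overnight compound exposure of HEK293 cells at 37C in 5% CO2. Activity is given as auto fluorescence equivalency to triamterene.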
Experiment [8] is described as follows: qHTS assay to test for compound auto fluorescence at 590 nm (red) in HEK293 cells (AID 720679). In outline:
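Red channel, Ex/Em 540/590nm; signal expressed as equivalency to Rose Bengal sodium. HEK293, 2,000 cells/well, 10% dialyzed FBS; 23 nL compound pinned after 4-5 hr attachment; overnight 37C/5% CO2 before reading.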

Experiment [9] is described as follows: qHTS assay to test for compound auto fluorescence at 535 nm (green) in HEK293 cells (AID 720680).
A short description of experiment [10]: qHTS assay to test for compound auto fluorescence at 460 nm (blue) in HEK293 cell free culture (AID 720681). The essentials:
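Test compounds were pinned into cell-free culture medium (DMEM with 10% FBS) and fluorescence was read directly at Ex/Em 405/460 nm. Signals were expressed as fluorescence equivalents of triamterene, with DMSO vehicle as control.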

The nature of experiment [11]: qHTS assay to test for compound auto fluorescence at 535 nm (green) in HEK293 cell free culture (AID 720682). The essentials:
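Green-channel intensity (Ex/Em 485/535 nm) was recorded from compound-treated wells containing only DMEM with 10% FBS. Fluorescein provided the equivalency standard.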

Experiment [12] is described as follows: qHTS assay to test for compound auto fluorescence at 590 nm (red) in HEK293 cell free culture (AID 720683). The essentials: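 Tox21 10K library compounds were pinned into cell-free DMEM with 10% FBS and fluorescence was read at excitation 540 nm. Activity is expressed as Rose Bengal sodium equivalency.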
Experiment [13] in a line: qHTS assay to test for compound auto fluorescence at 590 nm (red) in HepG2 cell free culture (AID 720684). The essentials: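 Ex 540 / Em 590 nm read of compound in cell-free MEM (10% FBS). Rose Bengal sodium reference.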
Experiment [14] is described as follows: qHTS assay to test for compound auto fluorescence at 460 nm (blue) in HepG2 cell free culture (AID 720685). In outline:
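Cell-free plates of MEM plus 10% FBS received 23 nL compound or DMSO vehicle; blue-channel (405/460 nm) intensity scored against triamterene as reference fluorophore.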

The nature of experiment [15]: qHTS assay to test for compound auto fluorescence at 535 nm (green) in HepG2 cell free culture (AID 720686).
Experiment [16] is described as follows: qHTS assay to test for compound auto fluorescence at 460 nm (blue) in HepG2 cells (AID 720687). The essentials:
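Cells (2,000/well in MEM with 10% FBS) attached overnight at 37 C, then were exposed to compound or DMSO for 1 hr at 37 C, 5% CO2. Fluorescence read at Ex/Em 405/460 nm, expressed as triamterene-equivalent signal.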

Experiment [17] has as its target Glucocorticoid receptor (Homo sapiens) (UniProt P04150). Kind of experiment: qHTS assay to identify small molecule antagonists of the glucocorticoid receptor (GR) signaling pathway (AID 720692; active means well fitted inhibition curve with a large enough effect in the signal ratio in the repeat runs, not every such curve was filed as active; the % refers to the signal ratio). The essentials:
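In a 1536-well cell format, compounds were added 4 h after seeding GR-bla HeLa cells, together with dexamethasone at 5 nM final; reporter activity was measured by FRET-substrate fluorescence following 18 h at 37 C.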

Experiment [18] shares this target. Kind of experiment: qHTS assay to identify small molecule agonists of the glucocorticoid receptor (GR) signaling pathway (AID 720691; active means well fitted activation curve with a large enough effect in the signal ratio in the repeat runs, not every such curve was filed as active; the % refers to the signal ratio). The essentials:
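Compounds in DMSO, alongside positive controls, were added to GR-bla HeLa reporter cells and incubated 18 h at 37 C; GRE-driven beta-lactamase was detected by fluorescence after 2 h with FRET substrate at room temperature.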

A short description of experiment [19]: qHTS assay for small molecule disruptors of the mitochondrial membrane potential (AID 720635). Further: potency means the concentration at half of the fitted maximal effect. In outline:
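HepG2 cells (2,000/well) attached overnight at 37C, then took compound for 1 hr at 37C, 5% CO2. Mito-MPS dye was added for 30 min; fluorescence was read at 490/535 nm (monomers) and 540/590 nm (aggregates).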

Values joined by “and” are separate entries in the source; they are usually repeats but may differ in a detail not shown here. Equal values may be shown once. Unmarked numbers belong to inactive results. Inconclusive results are not listed. Active and inactive are the calls of the source. Unless noted, the call rests on the fitted dose curve; in most records, active means well fitted curve in the direction sought with a large enough effect in the repeat runs; inconclusive means weak or mixed curves; inactive means no such curve, though single readings can be large; an effect the other way counts as inactive or inconclusive.

Sequence of Glucocorticoid receptor (Homo sapiens) (P04150 whole entry, looked up): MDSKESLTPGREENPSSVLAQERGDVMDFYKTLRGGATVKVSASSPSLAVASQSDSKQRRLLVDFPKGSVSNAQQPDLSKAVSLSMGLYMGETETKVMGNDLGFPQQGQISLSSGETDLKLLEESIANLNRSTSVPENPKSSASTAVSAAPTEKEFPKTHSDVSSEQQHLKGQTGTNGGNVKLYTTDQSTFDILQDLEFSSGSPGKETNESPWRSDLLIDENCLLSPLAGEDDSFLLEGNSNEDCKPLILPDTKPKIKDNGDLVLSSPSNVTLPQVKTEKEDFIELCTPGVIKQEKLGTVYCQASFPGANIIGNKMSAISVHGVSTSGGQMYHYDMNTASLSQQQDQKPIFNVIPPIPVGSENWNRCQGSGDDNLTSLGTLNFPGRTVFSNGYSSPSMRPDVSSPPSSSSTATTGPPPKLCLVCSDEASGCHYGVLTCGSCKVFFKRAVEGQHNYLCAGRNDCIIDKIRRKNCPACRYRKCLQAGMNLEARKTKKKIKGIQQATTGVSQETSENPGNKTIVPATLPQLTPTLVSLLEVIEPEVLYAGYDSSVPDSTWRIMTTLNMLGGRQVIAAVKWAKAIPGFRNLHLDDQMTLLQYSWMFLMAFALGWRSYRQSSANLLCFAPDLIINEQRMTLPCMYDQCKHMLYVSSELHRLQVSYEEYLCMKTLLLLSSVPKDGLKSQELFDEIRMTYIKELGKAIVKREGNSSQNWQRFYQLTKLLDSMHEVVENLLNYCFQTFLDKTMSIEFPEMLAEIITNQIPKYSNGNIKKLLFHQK

`O=C(Nc1ccccc1)Nc1cnns1`: the Potency entry in experiment [1], in experiment [2], in experiment [3], in [4] and in experiment [17] was “inactive” throughout. In addition, the result in [5], in experiment [6], in [7], in experiment [8], in experiment [9] and in experiment [10] was inactive. For the same molecule, the outcome in experiment [11], in experiment [12], in experiment [13], in experiment [14], in experiment [15] and in experiment [16] was inactive.

`O=S(=O)(O)C(F)(F)C(F)(F)C(F)(F)C(F)(F)F`: the Potency result in experiment [1], in experiment [2], in [3], in experiment [4] and in experiment [17] was “inactive” each time. In addition, the molecule was classed as inactive in experiment [5], in [6], in experiment [7], in [8], in experiment [9] and in [10]. Also, the molecule was called inactive in experiment [11], in experiment [12], in experiment [13], in [14], in experiment [15] and in experiment [16]. In experiment [18], the molecule was called inactive.

Regarding `CCCCCCCCCCOC(=O)c1ccccc1C(=O)OCCCCCCCCCC`, the Potency result in experiment [1], in [2], in experiment [3] and in [4] was “inactive” throughout. Further, the call in [5], in experiment [6], in experiment [7], in experiment [8], in [9] and in experiment [10] was inactive. The molecule was called inactive in [11], in experiment [12], in experiment [13], in experiment [14], in experiment [15] and in [16]. For the same molecule, the molecule was called inactive in experiment [18].

For `C[C@H]1CNCCc2ccc(Cl)cc21`, the Potency result in experiment [1], in experiment [2], in [3], in experiment [4], in experiment [19] and in experiment [17] was “inactive” throughout. Also, the outcome in [5], in experiment [6], in experiment [7], in [8], in experiment [9] and in [11] was inactive. Moreover, the molecule was classed as inactive in experiment [12], in experiment [13], in experiment [14], in experiment [15], in experiment [16] and in experiment [18].

As for `O=C(C(Cl)(Cl)Cl)C(Cl)(Cl)Cl`, the Potency result in experiment [1], in [2], in experiment [3], in experiment [4], in [19] and in [17] was “inactive” each time. Moreover, the call in experiment [6], in experiment [7], in experiment [8], in experiment [9], in experiment [10] and in [11] was inactive. The outcome in experiment [12], in [13], in experiment [14], in experiment [15] and in [18] was inactive.

As for `COc1nn(CSP(=S)(OC)OC)c(=O)s1`, the Potency entry in [1], in [2], in [3] and in experiment [4] was “inactive” each time. Moreover, the result in experiment [5], in experiment [6], in [7], in [8], in [9] and in experiment [10] was inactive. In addition, the molecule was classed as inactive in experiment [11], in experiment [12], in experiment [13], in [14], in experiment [15] and in experiment [16]. In addition, in experiment [18], the molecule was called inactive.

In the case of `ClCCCCBr`, the Potency result in experiment [1], in [2], in [3] and in experiment [4] was “inactive” throughout. Further, the molecule was called inactive in experiment [5], in experiment [6], in [7], in experiment [8], in [9] and in [10]. The molecule was called inactive in experiment [11], in experiment [12], in [13], in experiment [14], in [15] and in experiment [16]. Moreover, the molecule was classed as inactive in experiment [18].

On to `CCOP(O)OCC`, for which the Potency entry in experiment [1], in experiment [2], in experiment [3], in [4] and in experiment [17] was “inactive” throughout. The result in experiment [5], in [6], in experiment [7], in experiment [8], in [9] and in experiment [10] was inactive. For the same molecule, the call in [11], in [12], in experiment [13], in experiment [14], in experiment [15] and in [18] was inactive.

Regarding `NC(=O)C(Cl)(Cl)Cl`, the Potency entry in experiment [1], in experiment [2], in experiment [3], in [4] and in experiment [19] was “inactive” each time. The call in experiment [5], in [6], in experiment [7], in [9], in experiment [11] and in experiment [12] was inactive. The molecule was classed as inactive in experiment [13], in experiment [14], in experiment [15] and in [16].

With `Nc1ccc([N+](=O)[O-])cc1[N+](=O)[O-]`, the Potency entry in experiment [1], in [2] and in experiment [4] was “inactive” in each case. In addition, the values for the Potency in [3] and in experiment [19] were 15 µM (active) and 29.9 µM (active), respectively. The molecule was called inactive in [6], in experiment [7], in [8], in [9], in experiment [10] and in experiment [11]. The molecule was called inactive in experiment [12], in experiment [13], in [14], in experiment [15] and in [16].

Turning to `C(=NC1CCCCC1)=NC1CCCCC1`, in experiment [1], the Potency result is “inactive”. Moreover, the Potency was 30.8 µM (active) and 17.2 µM (active) in [2]; 30.8 µM (active) and 43.3 µM (active) in [3]; 5.48 µM (active) in experiment [4]; 138 nM (active) and 217 nM (active) in [19]. Besides, the molecule was called inactive in [6], in experiment [7], in [9], in experiment [11], in [12] and in [13]. Also, the call in [14], in experiment [15] and in [16] was inactive.

As for `Oc1ccc(Cl)c(Cl)c1Cl`, the Potency entry in experiment [1], in [2], in experiment [3], in experiment [4] and in experiment [17] was “inactive” throughout. Also, the Potency in [19] was 4.49 µM (active). Besides, the call in experiment [5], in experiment [6], in experiment [7], in [9], in [10] and in experiment [11] was inactive. Further, the outcome in experiment [12], in [13], in experiment [14], in experiment [15] and in [18] was inactive.

Consider `CN(N=O)c1ccc([N+](=O)[O-])cc1`, for which the Potency result in experiment [1], in experiment [2], in experiment [3], in [4], in [19] and in experiment [17] was “inactive” in each case. In addition, the result in experiment [5], in experiment [6], in [7], in experiment [8], in [9] and in [10] was inactive. For the same molecule, the molecule was classed as inactive in [11], in [12], in experiment [13], in experiment [14], in experiment [15] and in experiment [16]. Moreover, in experiment [18], the molecule was called inactive.
